Test results published in PubChem BioAssay (NCI).
The panel holds about 79,000 compounds, 15% with a hit somewhere; the sample as a whole holds those more often. Rule as the data show it: active = growth inhibition above about 70%; inactive = the rest.

Legend:
[1] = NCI Yeast Anticancer Drug Screen. Data for the rad50 strain (AID 155);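 also: 0% = growth of vehicle-only cultures of the same strain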; details: S. cerevisiae rad50 strain growth inhibition; at 50.0 µM; stronger effect = higher value
How it was run: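 Inhibition values express reduced yeast growth in compound-treated cultures relative to vehicle-treated controls.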

[2] = NCI Yeast Anticancer Drug Screen. Data for the mec2-1 strain (AID 157); details: S. cerevisiae mec2-1 strain, at 50.0 µM, stronger effect = higher value
How it was run: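 Compounds were applied to mec2-1 yeast cells. Their growth was then compared with that of vehicle-treated cultures to give growth inhibition.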

[3] = NCI Yeast Anticancer Drug Screen. Data for the sgs1 mgt1 strain (AID 161);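 also: 0% = growth of cultures given vehicle only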; details: S. cerevisiae sgs1 mgt1 strain, at 50.0 µM, stronger effect = higher value
How it was run: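 Growth of a repair-deficient yeast mutant was monitored after compound treatment and expressed as inhibition relative to vehicle-treated cultures.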

[4] = NCI Yeast Anticancer Drug Screen. Data for the cln2 rad14 strain (AID 165);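 also: 0% = growth equal to vehicle treated cultures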; details: S. cerevisiae cln2 rad14 strain, at 50.0 µM, stronger effect = higher value
How it was run: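 Strain: cln2 rad14 yeast, altered in cell cycle control and DNA damage repair. Read-out: growth inhibition vs vehicle.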

[5] = NCI Yeast Anticancer Drug Screen. Data for the bub3 strain (AID 167); details: S. cerevisiae bub3 mutant strain, at 50.0 µM, stronger effect = higher value
How it was run: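 Steps: expose the mutant yeast strain to compound; grow alongside vehicle-treated cultures; measure growth; express inhibition against the vehicle cultures.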

[6] = NCI Yeast Anticancer Drug Screen. Data for the mlh1 rad18 strain (AID 175); details: S. cerevisiae mlh1 rad18 strain growth inhibition; at 50.0 µM; stronger effect = higher value
How it was run: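 A repair-deficient yeast strain is exposed to test compound, and growth is scored relative to vehicle-treated controls.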

Measured: growth inhibition

CC(=O)OCC1OC(n2ncnc2CBr)C(OC(C)=O)C(OC(C)=O)C1OC(C)=O (stereo unspecified)
inactive: [1] 30% | [2] -3.4% | [3] 12.4% | [4] 8.45% | [5] -4.8% | [6] 10.6%

CCC(=O)/C=C/c1cc(OC)c(OC)c(OC)c1
inactive: [1] 7.15% | [2] -24.9% | [3] -4.4% | [4] -36.9% | [5] -9.1% | [6] 2.4%

C=C(Cl)COC(=O)C(C)O (stereo unspecified)
inactive: [1] 3% | [2] -12.2% | [3] -7.55% | [4] 24.4% | [5] -7.4% | [6] 8.95%

CCOC(=O)C(CC)(C(=O)OCC)C(C)CC (stereo unspecified)
inactive: [1] 11.3% | [2] -1.65% | [3] 15.1% | [4] -5.9% | [5] -7.55% | [6] -1.25%

CC(=O)c1cc(C)ccc1Br
inactive: [1] 7.2% | [2] 6.65% | [3] -16.3% | [4] 0.5% | [5] -7.85% | [6] 7.35%

N#CC1(OC2OC(CO)C(O)C(O)C2O)C=CCC1 (stereo unspecified)
inactive: [1] 8.1% | [2] -33% | [3] 4.45% | [4] -7.45% | [5] -12.9% | [6] -3.05%

Fc1ccc(N2C(c3ccccc3)=N[C@@H](N3CCOCC3)[C@@H]2N2CCOCC2)cc1
inactive: [1] 21.4% | [2] 11.2% | [3] 4.2% | [4] -19.9% | [5] -2.2% | [6] 20%

C/C=C(\C)C(=O)OC1CC(OC(=O)/C(C)=C/C)C2(C)C3C(=O)C=C(C)C2C3C1(C)C (stereo unspecified)
inactive: [1] 18.8% | [2] 5.85% | [3] 34.6% | [4] 25.6% | [5] 3.05% | [6] 6.8%

NC(C(F)(F)F)(C(F)(F)F)P(=O)(Cc1ccccc1)Cc1ccccc1
inactive: [1] -8.35% | [2] -47.4% | [3] -18.7% | [4] -13.8% | [5] -23.1% | [6] 7.85%

CC(=O)c1sc(Nc2nnc(-c3ccc(-c4nnc(Nc5nc(C)c(C(C)=O)s5)o4)cc3)o2)nc1C
inactive: [1] 3.15% | [2] -14.3% | [3] -25% | [4] 6.4% | [5] -3.05% | [6] 3.05%

CC1(C)COC(c2ccc3ccccc3c2)OC1
inactive: [1] 26% | [2] 10.7% | [3] -6.2% | [4] -21.9% | [5] 35.4% | [6] -5.8%

O=C(Cc1ccccc1)NC(=O)Nc1ccccc1
inactive: [1] -7.5% | [2] -10.2% | [3] -8.4% | [4] -0.15% | [5] -3.1% | [6] 0.4%

CC1CCCC(C)(c2ccccc2)/C1=N\Nc1ccc([N+](=O)[O-])cc1[N+](=O)[O-] (stereo unspecified)
inactive: [1] 36.2% | [2] 13.9% | [3] 9.65% | [4] 18% | [5] 2.1% | [6] 29.9%

CCOC(=O)c1c(Br)c(-c2ccc(OC)cc2)c(Br)n1C
inactive: [1] -12.8% | [2] 9.8% | [3] -22.2% | [4] -48% | [5] -39% | [6] -5.95%

CC1=CC(=O)C(CCC#N)C(C)(C)C1 (stereo unspecified)
inactive: [1] -8.6% | [2] -17.9% | [3] -1.75% | [4] -36.9% | [5] 5.85% | [6] -0.4%

CC(C)(C)OC(=O)C1=C2C=C(O)C=CC2(C)N(Cc2ccccc2)C1=N (stereo unspecified)
inactive: [1] -23.9% | [2] -55.5% | [3] -36% | [4] -36.2% | [5] -24.6% | [6] -50.2%

CC1CC=[N+]([O-])C1(C)C (stereo unspecified)
inactive: [1] -6.6% | [2] -18.1% | [3] 14.2% | [4] -12.2% | [5] 16.7% | [6] -11.1%

Nc1ncnc(N)c1NC(=O)c1ccccc1
inactive: [1] -16.4% | [2] -19.6% | [3] -24.4% | [4] -21.4% | [5] 3.25% | [6] 14.6%

COC1(OC)C2(Cl)C(Cl)=C(Cl)C1(Cl)C1CCCCC12 (stereo unspecified)
inactive: [1] 12.7% | [2] 11.1% | [3] 15.5% | [4] -57% | [5] -5.15% | [6] 2.3%

CCOC(=O)C(CCCOC1CCCCO1)(C(=O)OCC)c1ccccc1 (stereo unspecified)
inactive: [1] 21.4% | [2] -0.1% | [3] -15.2% | [4] 14.4% | [5] 8.8% | [6] -5%

CCCc1cc2c3c(c(=O)oc2cc1O)CCCCC3
inactive: [1] -17.9% | [2] 19.4% | [3] 4.7% | [4] -22.5% | [5] -9.8% | [6] -14.3%
